Luc counter: counter-screen: inhibitors of Kinase-Glo firefly luciferase | Potency, µM (highest dose often 38.3 µM), for inactives: at the top dose activity change, negative = inhibition, actives largely listed as inhibitors | 0.28% of 200,000 active | AID 1379 | Kinase-Glo luciferase, ATP luminescence, 8 min | Q27757; active = well fitted inhibition curve with a large enough effect; note: potency is the fitted concentration of half-maximal effect; nearly all actives have a fitted effect of over 60% in size
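Substrate mix (final 50 mM imidazole pH 7.2, 50 mM KCl, 7 mM MgCl2, 10 uM ATP, 0.01% Tween 20, 0.05% BSA) plus pin-tool compound, then Kinase-Glo detection mix; 8 min ambient, luminescence read.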
KCNH2 3.1 block: blocks the human KCNH2 3.1 channel isoform; U2OS KCNH2 3.1, thallium flux FluxOr; hits give low values; activity change, % (tested at about 1.8 µM); 0.95% of 340,000 active;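 active = maximum activity change below -70%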;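 note: thallium influx rate constant from kinetic fluorescence after stimulation buffer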
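U2OS cells transduced with KCNH2 3.1 mutant virus (1.77 x 10^8 /mL, 4 h), plated overnight at 37 C, loaded 45 min with FluxOr dye plus Red40 quencher. Thallium flux rate constant from kinetic reads after stimulation buffer, normalised to controls.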
hERG WT inh: blocks the wildtype human KCNH2 potassium channel; U2OS, BacMam KCNH2, thallium flux FluxOr; hits give low values; activity change, % at 1.84 µM; 0.37% of 340,000 active; AID 720551; Q12809;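 active = maximum activity change below -70%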
Target sequence (Q12809 whole entry, looked up): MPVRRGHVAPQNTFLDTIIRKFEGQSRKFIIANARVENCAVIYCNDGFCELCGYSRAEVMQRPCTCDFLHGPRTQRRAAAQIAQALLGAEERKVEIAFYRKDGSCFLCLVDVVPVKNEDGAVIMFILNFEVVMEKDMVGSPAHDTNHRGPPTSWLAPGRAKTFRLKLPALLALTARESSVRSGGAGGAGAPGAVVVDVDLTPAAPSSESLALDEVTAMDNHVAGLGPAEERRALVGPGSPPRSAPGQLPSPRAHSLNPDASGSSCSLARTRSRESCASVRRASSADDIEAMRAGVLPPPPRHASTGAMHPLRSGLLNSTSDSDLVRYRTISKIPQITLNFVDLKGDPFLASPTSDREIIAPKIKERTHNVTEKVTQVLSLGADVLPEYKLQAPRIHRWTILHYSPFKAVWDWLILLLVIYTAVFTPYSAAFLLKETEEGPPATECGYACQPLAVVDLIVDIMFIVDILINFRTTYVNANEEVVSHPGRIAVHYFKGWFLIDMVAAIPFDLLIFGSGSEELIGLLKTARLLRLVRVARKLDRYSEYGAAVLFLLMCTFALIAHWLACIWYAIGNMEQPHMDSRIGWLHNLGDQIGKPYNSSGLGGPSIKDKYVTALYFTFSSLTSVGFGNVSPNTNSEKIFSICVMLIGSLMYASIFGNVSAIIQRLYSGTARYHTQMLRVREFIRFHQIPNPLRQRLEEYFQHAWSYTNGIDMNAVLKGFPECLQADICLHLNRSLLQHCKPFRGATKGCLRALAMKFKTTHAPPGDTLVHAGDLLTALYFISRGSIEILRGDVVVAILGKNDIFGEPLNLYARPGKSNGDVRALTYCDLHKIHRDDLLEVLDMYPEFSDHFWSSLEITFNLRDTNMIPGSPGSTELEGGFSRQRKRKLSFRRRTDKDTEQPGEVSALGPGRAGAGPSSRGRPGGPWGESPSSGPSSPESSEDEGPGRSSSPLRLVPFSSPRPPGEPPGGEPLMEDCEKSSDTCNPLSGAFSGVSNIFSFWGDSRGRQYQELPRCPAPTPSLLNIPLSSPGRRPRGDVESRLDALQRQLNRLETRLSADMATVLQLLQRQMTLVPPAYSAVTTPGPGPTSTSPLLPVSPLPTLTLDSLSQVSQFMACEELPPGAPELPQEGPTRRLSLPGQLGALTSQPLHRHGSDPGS
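U2OS cells were transduced with wild-type KCNH2 virus (2.03 x 10^8 / mL) for 4 h at room temperature, then cultured overnight at 37 C. Thallium flux was read with FluxOr dye. Rate constants were normalized to DMSO controls.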
Starred values were filed as active, the others as inactive; u = inconclusive; x = no result given; [ ] = another dose, or the depositor's remark. In the library only some 1.2% were active in any assay of this set; here they are far more common. % is set by controls: 0 for no effect and ±100 for the full control effect.

SMILES | Luc counter | KCNH2 3.1 block | hERG WT inh
O=C(CSc1nc2ccccc2[nH]1)NCCc1ccc(Cl)cc1 | -1% | -30 | -121*
Cc1ccc(S(=O)(=O)NC(=O)O[C@@H]2C(=O)c3cc(Br)ccc3O[C@H]2c2ccc3c(c2)OCO3)cc1 | 4% | x | x
Cc1ccccc1NC1=NS(=O)(=O)c2ccccc21 | -1% | 1 | -285*
CCOC(=O)C1(CCOc2ccccc2)CCN(Cc2ccc(O)c(Cl)c2)CC1 | x | u | -4
CCN(CC)Cc1c(C(=O)N/N=C/c2ccc(OCc3ccccc3C)cc2)nnn1-c1nonc1N | x | -96* | -123*
COc1cccc(C2CNC3(CCCC(C)C3)c3[nH]c4ccccc4c32)c1OC (configuration not stated) | x | -31 | -3
COc1ccccc1N(CC(=O)N/N=C/c1ccc(OCC(=O)NCc2ccco2)cc1)S(=O)(=O)c1ccc(C)cc1 | 3% | -23 | -2
Cc1ccc(C)c(OC(=O)CN2C(=O)c3ccccc3C2=O)c1 | x | 2 | -94*
O=C(O)CN1C2=NCCCN2c2ccccc21 | 0% | 9 | 3
COc1cccc(C(=O)C2CCCN(Cc3cccn3-c3ccccn3)C2)c1 (configuration not stated) | x | -101* | u
O=[N+]([O-])c1ccc(N2CCN(c3cccc(Cl)c3)CC2)nc1 | x | -32 | 23
Cc1noc(C)c1CCC(=O)Nc1cc(Cl)ccc1C(=O)O | x | -11 | -3
O=C(O)c1cc2n(n1)C(C(F)(F)F)CC(c1ccco1)N2 (configuration not stated) | 2% | x | 24
Cc1ccc2c(c1)-c1cc(C)nn1C(c1sccc1C)N2 (configuration not stated) | 1% | 2 | -155*
COc1ccccc1CNC(=O)C1CCN(Cc2nc(-c3cccc(Cl)c3)oc2C)CC1 | 0% | -49 | -8
Cc1cc(C(=O)NC2CCCC(C)C2C)c2ccccc2n1 (configuration not stated) | x | 1 | -2
CCOc1ccccc1N=C1SCC(C)N1C(=O)C1CCN(c2ncnc3sc(C)c(C)c23)CC1 (configuration not stated) | x | -7 | -19
O=c1cc(CF)[nH]c(=S)[nH]1 | -5%[7.66 µM] | x | x
C/C(=N\NC(=O)c1c(Cl)c(C)nn1C)c1cccc(NC(=O)COc2ccc(Cl)cc2)c1 | 0% | -82* | -1
Cc1nc(-c2nc(-c3c(C(=O)NNC(=O)Nc4cccc(Cl)c4)noc3C)cs2)cs1 | x | 6 | -1
CCOC(=O)c1c(NC(=O)CSc2nnnn2-c2ccccc2)sc2c1CC(C)(C)NC2(C)C | x | -41 | 10
CS(=O)(=O)c1ccc2nc(NC(=O)CCNC(=O)c3ccc([N+](=O)[O-])cc3)sc2c1 | x | -3 | -1
Cc1cccc(-c2nnc(C(C)Nc3cccc(C(=O)NC4CC4)c3)o2)c1 (configuration not stated) | x | -73* | 7
COC(=O)[C@]1(C)N[C@H](CN(C)C(=O)Nc2ccc(Cl)cc2)[C@@H]2C(=O)N(C)C(=O)[C@@H]21 | x | x | -5
COc1ccc(CCNC(=O)C(=O)NCC2OCCN2S(=O)(=O)c2cc(F)ccc2F)cc1 (configuration not stated) | x | -143* | 8
SMILES | Luc counter | KCNH2 3.1 block | hERG WT inh
Cc1nn(C(=O)N2CCOCC2)c(C)c1CN1C(=O)c2ccccc2C1=O | x | 5 | 0
CC(/C=N/NC(=O)c1ccc(Cn2cc([N+](=O)[O-])cn2)o1)=C\c1ccccc1 | x | -79* | -1
Cc1ccc(C2=CC(C)(c3ccc(C)cc3)Nc3nc(C(F)(F)F)nn32)cc1 (configuration not stated) | 1% | 20 | -4
Cc1cc(C)c(NC(=O)CSc2nc(=O)n(CCN3CCOCC3)c3c2CCC3)c(C)c1 | x | 3 | 14
CCOC(=O)C1(CCOc2ccccc2)CCN(Cc2ccc(C(=O)OC)cc2)CC1 | x | -88* | 8
O=C(Nc1ccnn1C1CCN(C/C=C/c2ccccc2)CC1)C1CCCC1 | x | -80* | 3
C=CCn1c(Cc2csc(N)n2)nnc1SCC(=O)OCC | 2% | -95* | 0
Cc1ccc([N+](=O)[O-])cc1NC(=O)CCc1ccccc1 | -1% | 2 | 1
COc1cc(OC)c(OC)cc1/C=N/Nc1nc2ccccc2[nH]1 | x | -8 | 1
CCOc1ccc(S(=O)(=O)NC2CCCC2)cc1C | x | 14 | -9
Fc1cccc2sc(Nc3nnc(-c4ccccc4)o3)nc12 | 4% | -13 | -149*
CC(=O)C1C(c2ccc(F)cc2)NC(=O)NC1(O)C(F)(F)F (configuration not stated) | 1% | 7 | 0
COc1ccc(CC2(CO)CCN(C/C=C/c3ccccc3OC)CC2)cc1 | -1% | -109* | -90*
CCCOC(=O)c1ccc(NC(=O)c2nc3nc(C)cc(C)n3n2)cc1 | 0% | -3 | 5
Cc1c(Cl)ccc2c(C(N)=O)cc(-c3ccccn3)nc12 | x | -2 | 10
CCC(c1nnc(SCC(=O)Nc2cc(S(C)(=O)=O)ccc2Cl)n1Cc1ccccc1)N(C)C (configuration not stated) | x | -8 | 0
CCn1c(C)nc2cc(C(=O)NNC(=O)c3ccc(C)cc3)ccc21 | x | 6 | -8
CCOc1ccc(-n2ccc(=O)c(C(=O)O)n2)cc1 | x | 18 | 2
NS(=O)(=O)c1ccc2nc(NC(=O)c3ccc(Br)o3)sc2c1 | -4% | 21 | x
O=C(CN1c2cccc3cccc(c23)S1(=O)=O)NCc1ccccc1Cl | x | 3 | 4
CN1CCC(=O)N([C@H](CN=[N+]=[N-])c2ccccc2)CC1 | x | 17 | 12
Cc1ccc2nc(C)cc(C(=O)N3CCCC(N4CCN(c5ccccc5C)CC4)C3)c2c1 (configuration not stated) | x | 0 | -25
C=CCn1cc(CN2CCC(C(=O)Nc3cccc(-c4cccc(Cl)c4)c3)CC2)c(C)n1 | x | -93* | -99*
C[C@@H](NC(=O)c1ncn(Cc2ccccc2)c1C(=O)N[C@H](C)c1ccccc1)c1ccccc1 | x | -3 | -11
CCc1ccc(NC(=O)C2CCN(C(=O)[C@@H]3Cc4ccccc4CN3)CC2)cc1 | x | -40 | -18
SMILES | Luc counter | KCNH2 3.1 block | hERG WT inh
CC/C(=N\NC(=O)Cc1ccc(Br)cc1)c1cccs1 | x | 6 | 7
Cc1cccc(-c2ccc3c(c2)C2CC3CCN2C)c1 (configuration not stated) | x | -30 | 2
CN1CCc2c(sc3c2c(=O)n(-c2ccccc2)c2nnc(SCc4ccc(Cl)cc4)n32)C1 | -3% | -12 | -186*
CCN(CC(=O)Nc1ccc(NC(C)=O)cc1)C(=O)c1ccc(C(=O)c2ccccc2)cc1 | x | 11 | 0
COc1ccc(-c2noc(CCC(=O)NCCCN3CCC(Cc4ccccc4)CC3)n2)cc1 | 1% | -103* | u
Cc1ccnc2nc(C(=O)Nc3ccc4c(c3)OCO4)nn12 | 13µM* | 13 | 3
COc1ccc(C2N(S(=O)(=O)c3ccc(C)cc3)CCN2S(=O)(=O)c2ccc(C)cc2)cc1 | -2% | -72* | -6
CCCNC(=O)c1ccc(N2CCC3(CC2)CC(c2cccc(Br)c2)=NO3)c(NC(=O)c2ccc(Br)cc2)c1 | x | -111* | -83*
COC(=O)[C@]1(Cc2ccccc2)N[C@H](CN(C)S(=O)(=O)c2ccc(C(C)(C)C)cc2)[C@@H]2C(=O)N(C)C(=O)[C@@H]21 | x | -5 | -1
CCOc1cc(Br)c(C(C)NC(=O)c2cccnc2)cc1OCC (configuration not stated) | x | -31 | -2
CCc1ccccc1-n1ncc(C(=O)Nc2ccc(OC)cc2)c1C | x | 0 | 12
CCC(C)(C)NC(=O)C(c1ccc(C)cc1)N(CC1CCCO1)C(=O)c1csnn1 (configuration not stated) | x | 0 | -1
CC(NC(=O)c1ccccc1NC(=O)c1ccco1)C(=O)O (configuration not stated) | 1% | 8 | -11

Screening results from PubChem BioAssay.
